The panel holds about 79,000 compounds, 15% with a hit somewhere; the sample as a whole holds those more often. Calls of active or inactive are those of the source. No stated cut-off is given here; in the data, active means growth inhibition above about 70%; inactive means the rest.

A short description of the assay: NCI Yeast Anticancer Drug Screen. Data for the bub3 strain (AID 167). The settings on record: S. cerevisiae bub3 mutant strain, at 50.0 µM, stronger effect = higher value. In short, it runs like this: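 Mutant yeast screening strain plus compound; vehicle-treated cultures serve as the 0% inhibition reference.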
Consider `CCN(CC)C(=O)c1cc2c(cc1[N+](=O)[O-])OCO2`, for which the growth inhibition was 1.25% (inactive).

For the compound `CC(=O)n1[nH]c(=O)n(-c2ccc(Cl)cc2)c1=O`, the growth inhibition was -22.2% (inactive).

For the compound `CCC(C)NCC/C(=C\[Si](C)(C)C)c1ccccc1` (stereo not given), the growth inhibition is -0.15% (inactive).

For the compound `COc1ccc(Cl)cc1NC(=O)c1ccccc1C(=O)O`, the growth inhibition is 12.4% (inactive).

`CC(=O)c1c(O)cccc1O`: the growth inhibition was 8.7% (inactive).

With `Cc1ccc2snc(C(=O)O)c2c1[N+](=O)[O-]`, the growth inhibition was -13.6% (inactive).

On to `COC1(OC)C2(Cl)CC(C(=O)O)C1(Cl)C(Cl)=C2Cl` (stereo not given), for which the growth inhibition was -1.35% (inactive).

As to `CC(CN1CCCC1)(Oc1ccccc1)C(=O)c1ccccc1` (stereo not given), the growth inhibition was 10.1% (inactive).

In the case of `ClC(Cl)=C(c1ccccc1)c1ccccc1`, the growth inhibition is -4.45% (inactive).

On to `C#CC(C)(C)CC`, for which the growth inhibition was -8.1% (inactive).

On to `C[N+]([O-])(C/C=C/c1ccccc1)c1ccccc1` (stereo not given), for which the growth inhibition was -29.1% (inactive).

Consider `CC(C)C1(C(C)C)OCC(CO)O1` (stereo not given), for which the growth inhibition was 16.4% (inactive).

As for `CC1=C(OCCCl)C2CC1C1C(=O)N(c3ccccc3)C(=O)C21` (stereo not given), the growth inhibition was -4.9% (inactive).

Regarding `COC(=O)c1ccccc1Cl`, the growth inhibition is 6.65% (inactive).

`C=CCC(O)CC=C`: the growth inhibition is 5.2% (inactive).

Regarding `OCCSc1ccc(Cl)cc1`, the growth inhibition is 12.8% (inactive).

As for `N#CC(C#N)=CC(C#N)C#N`, the growth inhibition is 5.1% (inactive).

On to `CC1CNC(=S)O1` (stereo not given), for which the growth inhibition was -32.1% (inactive).

On to `C[N+](C)(C)CCC(=O)N1C/C(=C\c2ccccc2)C(=O)/C(=C/c2ccccc2)C1`, for which the growth inhibition is -15.7% (inactive).

Consider `NC(=O)Cc1csc(Br)n1`, for which the growth inhibition is 15.4% (inactive).

For `Nc1ncnc2nc(N3CCN(CCO)CC3)[nH]c12`, the growth inhibition is -26.2% (inactive).

For the compound `Cc1ccc(SC(C)/C=C/NNC2=NC(c3ccccc3)C(c3ccccc3)=NN2)cc1` (stereo not given), the growth inhibition was 13.7% (inactive).

For the compound `O=c1nc(Sc2ccccc2)ccn1C1OC(CO)C(O)C1O` (stereo not given), the growth inhibition is 6.55% (inactive).

Turning to `C[N+]1(C)CCC(C(=O)c2ccccc2)CC1`, the growth inhibition was 17% (inactive).

With `N=C1C(O)=CC(=O)C(O)=C1C(=O)O`, the growth inhibition was -13% (inactive).

`CCNC(=O)OC1C=CS(=O)(=O)C1` (stereo not given): the growth inhibition was 7.95% (inactive).

On to `S=c1[nH]nc2nc3c4ccccc4c4ccccc4c3nn12`, for which the growth inhibition is 21.2% (inactive).

In the case of `Cc1ccc(S(=O)c2ccccc2C(O)(C(F)(F)F)C(F)(F)F)cc1` (stereo not given), the growth inhibition was 52.1% (inactive).

Take `OC1CCCCC2CC2C1O` (stereo not given): the growth inhibition was 3.55% (inactive).

For `CN(C)CC1CC=CCC1CN(C)C` (stereo not given), the growth inhibition was 6.85% (inactive).

With `CCCCOC1NC(=O)NC(=O)C1(F)C(=O)OCC` (stereo not given), the growth inhibition was -9.55% (inactive).

On to `CC(=O)Nc1ccc(CCNC(=O)c2ccc3ccccc3c2O)cc1`, for which the growth inhibition is -11.8% (inactive).

In the case of `O=C(Nc1nc(=S)[nH][nH]1)C(=O)C1C(=O)Nc2ccccc2S1=O` (stereo not given), the growth inhibition was -20.9% (inactive).

As to `CCOP(=O)(OCC)/C(C#N)=C/c1c(C)[nH]c2ccccc12`, the growth inhibition was -7.45% (inactive).

In the case of `Cc1cc(C)c(C#N)c(SC(C(=O)NC(C)(C)C)c2ccccc2)n1` (stereo not given), the growth inhibition was -8.15% (inactive).

With `CCN(CC)CCOC(=O)c1c(C)cc(C)cc1C`, the growth inhibition is -15.6% (inactive).

As to `Nc1nc(N)c2[nH]cnc2n1` (tested in a mixture with another compound), the growth inhibition is -41.6% (inactive).

For the compound `CC(C)N(CC(=O)O)CC(=O)O`, the growth inhibition was -22.9% (inactive).

As to `Cc1c(CCOC=O)c(=O)[nH]c2nncn12`, the growth inhibition was -9.65% (inactive).

Consider `CC(=O)Oc1c2oc3cc(O)c(O)cc3c2c(OC(C)=O)c2oc3cc(O)c(O)cc3c12`, for which the growth inhibition was -0.8% (inactive).

The record behind these values is PubChem BioAssay (NCI).
